The results in this text go back to PubChem BioAssay AID1851 (National Center for Advancing Translational Sciences (NCATS), 2009).

In all, about 16,000 compounds went through this assay and about 5,100 (32%) were called active. Inconclusive results (about 25%) are left out. This is one part of the list. A number with no mark means an inactive call. The call rests on the fitted dose curve; in most records, active means well fitted curve in the direction sought with a large enough effect; inconclusive means small, poorly fitted or top-dose-only effect, or effect the other way; inactive means no such curve, though single readings can be large or run the other way.
On the % scale 0 is the no-effect control and ±100 the full control effect.

For the experiment, the target named is Cytochrome P450 3A4 (Homo sapiens) (UniProt P08684). Briefly: Cytochrome panel assay with activity outcomes. The note with it: recombinant CYP, pro-luciferin dealkylation, luminescence, p450-cyp3a4; series mostly up to 57.1 µM; activity, negative = inhibition: at the top concentration.
Chain of Cytochrome P450 3A4 (Homo sapiens) (P08684 whole entry, looked up): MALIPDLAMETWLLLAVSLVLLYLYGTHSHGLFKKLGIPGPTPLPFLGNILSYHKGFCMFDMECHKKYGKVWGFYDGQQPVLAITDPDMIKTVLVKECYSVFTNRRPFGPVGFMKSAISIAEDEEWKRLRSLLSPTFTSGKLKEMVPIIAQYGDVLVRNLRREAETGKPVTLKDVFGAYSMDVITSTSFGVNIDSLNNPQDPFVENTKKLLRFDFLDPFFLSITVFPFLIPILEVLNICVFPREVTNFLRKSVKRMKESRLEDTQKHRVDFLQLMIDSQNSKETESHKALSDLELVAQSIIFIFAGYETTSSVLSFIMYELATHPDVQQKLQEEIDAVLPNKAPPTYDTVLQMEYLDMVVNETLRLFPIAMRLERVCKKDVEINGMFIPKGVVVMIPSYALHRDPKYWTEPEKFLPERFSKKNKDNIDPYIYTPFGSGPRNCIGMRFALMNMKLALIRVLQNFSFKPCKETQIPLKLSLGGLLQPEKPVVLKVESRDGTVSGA
On to `C=CCOc1c2ccc(C(=O)NC3CCCc4ccccc43)cc2nn1C` (stereo not drawn), for which the activity, negative = inhibition is 3.25% [at 2.29 µM]. Still for that read-out and setting: the result for `Nc1nc2n[nH]nc2c(=O)[nH]1` reads -18.8% [at 25.6 µM]; that for `N#Cc1ccc(OC(=O)c2ccc(N=C(N)N)cc2)cc1`, -10.9% [at 11.4 µM]; that for `CON1C(=O)C(=O)N(OC)C(C)(C)C1C` (stereo not drawn), -4.17%. As to `CC(C)C(C(=O)NCC1CCCO1)N(Cc1ccco1)C(=O)CNS(=O)(=O)c1ccc(F)cc1` (stereo not drawn), the AC50 is 5.01 µM (active). As for `COc1cccc(OC)c1/C(O)=C(\C#N)c1nc2ccccc2[nH]1`, the AC50 is 2 µM (active). Take `Cc1o[nH]c(=O)c1CC[C@H](N)C(=O)O`: the “activity, negative = inhibition” value is -16.4%. On to `O=C1CC(N(O)C2CC(=O)N(Cc3ccccc3)C2=O)C(=O)N1Cc1ccccc1` (stereo not drawn), for which the AC50 was 10 µM (active). On the same count and under the same terms, the result for `CCn1c2ccccc2c2cc(N=C3SC(CC(=O)Nc4ccccc4)C(=O)N3C)ccc21` (stereo not drawn) reads 5.01 µM (active); that for `COC(=O)[C@H](C)[C@H]1C[C@]1(C)[C@H](NC(=O)OCc1ccccc1)c1ccccc1`, 7.94 µM (active).

In the case of `N=C1CCC[C@@H]1C(=S)SCCC(N)=O`, the activity, negative = inhibition is -30.7% [at 11.4 µM].

Regarding `CN1CCN(c2cc(-c3ccc(N(C)C)cc3)ncn2)CC1`, the AC50 result was “inactive”. Regarding `Cc1ccn2cc(CSc3ccccc3N)nc2c1`, the AC50 was 3.98 µM (active). `COn1c(SC(C)C)nc2ccccc2c1=O`: the activity, negative = inhibition was 5.93% [at 11.4 µM]. With `NS(=O)(=O)c1cc2c(cc1Cl)N[C@H](Cc1ccccc1)NS2(=O)=O`, the activity, negative = inhibition is -18.4% [at 11.4 µM]. On to `Cc1ccc(-c2cc(C(=O)NN=C3CCCC3)c3ccccc3n2)cc1`, for which the AC50 is 7.94 µM (active).

As to `Cc1ccc(C(=O)c2cn[nH]c2-c2cc(Cl)ccc2O)cc1`, the AC50 is 3.98 µM (active). The same measure, in the same setting: the result for `COc1cc2c(cc1OC)C(C(=O)N1CCN(c3ccccn3)CC1)C(c1cccs1)N(C)C2=O` (stereo not drawn) reads 4.47 µM (active).

With `CCOC(=O)N1CCN(C(=O)CCn2nc(-c3ccccc3)ccc2=O)CC1`, the “activity, negative = inhibition” value was 11.8%. For the compound `COc1ccc(NC(=O)C2(c3ccc(NC(=O)c4ccc(OC(C)=O)cc4)cc3)CCCC2)cc1`, the “activity, negative = inhibition” value is -14.1%. Consider `N#Cc1cccc(-c2cc(NCc3cccnc3)ncn2)c1`, for which the AC50 was 2.51 µM (active). Regarding `O=C(O)[C@@H](O)c1ccc(F)cc1`, the activity, negative = inhibition is -5.47% [at 11.4 µM]. In the case of `O=C(O)C1C2C=CC3(CN(Cc4ccccn4)C(=O)C13)O2` (stereo not drawn), the “activity, negative = inhibition” value is -6.39%. For `O=C(O)Cc1ccc(NC(=O)C2CCCCC2C(=O)O)cc1` (stereo not drawn), the “activity, negative = inhibition” value was -1.35%.

`CCOc1ccc(CC(C(N)=O)C(N)=O)cc1CN(C)C`: the “activity, negative = inhibition” value is -4.85% [at 2.29 µM]. In the case of `COCCn1c(=O)c(-c2cccs2)nc2cnc(Oc3ccc(OC)cc3)nc21`, the half-maximal activity concentration (AC50) was 0.794 µM (active). `CCN(CC)S(=O)(=O)c1cc(C(=O)OC)ccc1Cl`: the “activity, negative = inhibition” value was 9.82%. Same read-out and setting: the result for `CC(C)CNc1nc(N)[nH]c(=O)c1NC=O` reads -1.52% [at 11.4 µM]; that for `CC(C)[C@]1(Cl)CC[C@@H]2[C@]3(C)CCC[C@@](C)(C(=O)O)[C@H]3C[C@H](Cl)[C@@]2(Cl)[C@H]1Cl`, -26.1% [at 11.4 µM]. As for `Cc1ccccc1Cn1nc(C)c(NC(=O)c2sc3ccccc3c2Cl)c1C`, the AC50 is 11.2 µM (active).

In the case of `CCC/C=C(\CCC)C(NC(=O)c1ccc(C(=O)OC)cc1)c1ccc(C(=O)OC)cc1` (stereo not drawn), the AC50 was 15.8 µM (active). In the case of `COCC(=O)N1CCC2(CCCN(C(=O)Nc3cccc(F)c3)C2)CC1`, the “activity, negative = inhibition” value was -23.5%. For the compound `COc1ccc(NC(=O)CSc2nnc(C3CC3)n2-c2ccccc2)cc1`, the AC50 was 3.16 µM (active). Same read-out and setting: the result for `CCCCn1c(SCC(=O)N2CCCC2)nc2c1c(=O)n(C)c(=O)n2C` reads 17.8 µM (active).

`C/C(=N\O)c1cccc[n+]1Cc1ccccc1`: the activity, negative = inhibition is -11.2% [at 11.4 µM]. Consider `CN(C)C(=O)c1ccc(-c2nc(NC3CCNCC3)c3ccccc3n2)cc1`, for which the “activity, negative = inhibition” value is 19.7%. On the same count and under the same terms, the figure for `CC(C)C(=O)Cc1ccc2ccccc2n1` is -6.02% [at 11.4 µM].

`N=C(N)SCCc1ccncc1`: the activity, negative = inhibition is 4.88% [at 11.4 µM].

For the compound `COc1cccc(-c2cncnc2NCc2ccccc2OC)c1`, the AC50 was 0.501 µM (active).

Regarding `COc1ccc(-n2nnnc2-c2cn(C)nc2C(F)(F)F)cc1`, the “activity, negative = inhibition” value is 27.5%. With `COc1cccc(C2NC(c3cccc(OC)c3O)C(C)C(=O)C2C)c1O` (stereo not drawn), the AC50 was 12.6 µM (active). Take `COc1cccc(/C=N/NC(=O)c2c(-c3ccccc3)noc2C)c1`: the activity, negative = inhibition was -3.56% [at 2.29 µM]. Still for that read-out and setting: the result for `Cc1cc(=O)oc(C)c1C(=O)NCc1ccccc1` reads 0.149% [at 2.29 µM]. Consider `CC(C(=O)Nc1cccnc1)N1C(=O)C2C3C=CC(C3)C2C1=O` (stereo not drawn), for which the AC50 is 12.6 µM (active). Turning to `O=C(N/C(=C/c1ccco1)C(=O)N1CCCCCC1)c1cccs1`, the AC50 is 14.1 µM (active). As to `C=CC[C@@H]1C=C[C@H](ON=C(C)C)[C@H](CO)O1`, the activity, negative = inhibition was -13.4% [at 11.4 µM]. Same read-out and setting: the result for `CC(C)(S)[C@H](N)C(=O)O` reads -0.648% [at 11.4 µM]. Turning to `C=Cc1c(C)c2cc3[nH]c(cc4nc(cc5nc(cc1[nH]2)C(C)=C5CCC(=O)O)C(CCC(=O)O)=C4C)c(C)c3C=C`, the “activity, negative = inhibition” value was -10.4%. On the same count and under the same terms, the figure for `COc1nccc(-c2c(-c3ccc(F)cc3)ncn2C2CCC(O)CC2)n1` (stereo not drawn) is 1.06%; for `C/C(CC(=O)Nc1ccccn1)=N\NC(=O)C(=O)Nc1cccc(Cl)c1C` it is 16.1% [at 2.29 µM]. As for `CC(=O)NN1C(=O)c2ccc(Oc3cccc([N+](=O)[O-])c3)cc2C1=O`, the “activity, negative = inhibition” value was -11.8%. Still for that read-out and setting: the figure for `COc1ccc(-n2c(=O)c(-c3ccccc3)nc3cnc(N4CCNCC4)nc32)cc1` is -7.64%; for `Cc1cn2c(-c3ccncc3)nnc2s1` it is -17.7%. Turning to `O=C(NC(=S)Nc1ccc2c(c1)OCO2)c1ccccc1`, the AC50 is 0.631 µM (active).

For the compound `C=CCNc1oc(/C=C/c2ccccc2)nc1C#N`, the AC50 was 15.8 µM (active). Regarding `CCSc1nnc(-c2ccc(Cl)cc2)c2ccccc12`, the activity, negative = inhibition is 15.9% [at 2.29 µM]. Still for that read-out and setting: the figure for `CN(C)CCCNc1ncnc2nc[nH]c12` is -8.34% [at 11.4 µM].

As to `Cn1c(-c2sccc2OCc2ccccc2)n[nH]c1=S`, the “activity, negative = inhibition” value is 19.7%. For `CC(NC(=O)OCc1ccccc1)C(=O)NCC1CCCO1` (stereo not drawn), the “activity, negative = inhibition” value is -4.26%. As to `CS(=O)(=O)N1CCC2(CCN(Cc3nccs3)CC2)CC1`, the “activity, negative = inhibition” value is -3.65%. With `Cc1ccccc1-n1nc2c(c1NC(=O)c1c(-c3ccccc3Cl)noc1C)CSC2`, the AC50 was 1.12 µM (active). Consider `CCC(C)(C)n1nnnc1C(c1ccc(C)cc1)N1CCC(C)CC1` (stereo not drawn), for which the activity, negative = inhibition was 21.5% [at 2.29 µM]. Same read-out and setting: the result for `CCn1cc(C(=O)NCC(=O)OC)c2cc(OC)c(OC)cc2c1=O` reads -18.8%.

Regarding `O=C(O)c1ccccc1-c1ccccc1C(=O)Nc1ccc2c(c1)Cc1ccccc1-2`, the activity, negative = inhibition was -22.9% [at 11.4 µM]. For `O=C(O)CCCc1ccc2ccccc2c1`, the activity, negative = inhibition is -5.59% [at 11.4 µM].

Broadly, the AC50 is the concentration at which the activity in the assay is half-maximal. Take `COc1ncc2nc(-c3ccc(Cl)cc3)c(=O)n(-c3ccccc3)c2n1`: the “activity, negative = inhibition” value is 11.2%. Regarding `CC(=O)Nc1ccc(C2=NN(CC#N)C(=O)SC2)cc1`, the AC50 result was “inactive”. Turning to `CCn1c(SCc2ccc(Cl)cc2Cl)nc2nc3c(cc2c1=O)CCCC3`, the AC50 is 8.91 µM (active). Take `Clc1ccc(CSc2nccn2Cc2ccccc2)cc1`: the AC50 was 7.08 µM (active). Same read-out and setting: the result for `Cc1ccc(C)c(S(=O)(=O)NC(C)C(=O)Nc2ccc(-c3nc4ccccc4s3)cc2)c1` (stereo not drawn) reads 3.55 µM (active).

As to `CCCCCOC(=O)c1c(N)n(CCOC)c2nc3ccccc3nc12`, the AC50 is 8.91 µM (active). The same measure, in the same setting: the result for `Cc1ccc(OCC(=O)N/N=C\c2c(C)n(C)c3ccccc23)c([N+](=O)[O-])c1` reads 7.08 µM (active). For `COc1ccc2oc(-c3ccc(C)c(NC(=O)CSc4ccc(Cl)cc4)c3)nc2c1`, the AC50 is 11.2 µM (active). Take `CN(C)Cc1ccc(-c2cc3onc(-c4ccccc4)c3c(=O)n2C)cc1`: the activity, negative = inhibition is 8.36% [at 11.4 µM]. Consider `N[C@@H]1[C@@H]2[C@@H]3C[C@H]4N(CC[C@@]14C(=O)C(=O)O)CC3=CCO[C@@H]2CC(=O)O`, for which the “activity, negative = inhibition” value was -11.7% [at 11.4 µM]. For `CCOC(=O)c1c(C)nc2c(c1-c1ccc(OC)cc1)C(=O)CC(C)(C)C2`, the AC50 was 10 µM (active). With `Cc1noc(C)c1-c1cncnc1Nc1ccccc1`, the AC50 was 3.16 µM (active).

As to `COc1ccc(/C(C)=N/NC(=O)c2ccc(CSc3cccc4cccnc34)cc2)cc1OC`, the AC50 is 3.16 µM (active). As to `Cc1ccc(NC(=O)CCc2ccc(S(=O)(=O)NC3CCCCC3)cc2)cc1`, the AC50 is 0.891 µM (active). Consider `CSc1nsc(SCc2ccc(Cl)cc2)n1`, for which the “activity, negative = inhibition” value was 11%.

Turning to `CC(C)NC[C@@H](O)c1ccc(O)c2ncccc12`, the activity, negative = inhibition is -1.42% [at 11.4 µM]. The same measure, in the same setting: the result for `CC(Oc1ccc(Cl)cc1)C(=O)/C=C/N(C)C` (stereo not drawn) reads -20.2%. For `CC(=O)Nc1ccc(S(=O)(=O)NC2(C(F)(F)F)NC(=O)N(c3ccc(Cl)cc3)C2=O)cc1` (stereo not drawn), the “activity, negative = inhibition” value is 3.14%.

For the compound `COc1cccc(-c2cc(C(F)(F)F)n3ncc(S(=O)(=O)c4ccccc4)c3n2)c1`, the AC50 was 3.98 µM (active).

On to `COc1ccc(CNc2ncncc2-c2ccccc2CN(C)C)c(OC)c1`, for which the AC50 is 0.398 µM (active). The same measure, in the same setting: the result for `COc1ccc(CNc2cc(-c3cccc(NS(C)(=O)=O)c3)ncn2)c(OC)c1` reads 2.51 µM (active). Still for that read-out and setting: the figure for `CCOc1ccc(-c2cc(CCCC(=O)Nc3cc(OC)ccc3OC)no2)cc1` is 3.55 µM (active). Turning to `N#Cc1cccc(-c2nc(Nc3ccccc3)c3ccccc3n2)c1`, the “activity, negative = inhibition” value is -48.6%. Consider `O=C(O)/C=C/c1cn(-c2ncc(C(F)(F)F)cc2Cl)c2ccccc12`, for which the “activity, negative = inhibition” value was -5.59%.

Consider `CO[C@@H]1COC(=O)CCC[C@@H](C)[C@H](OC)COC(=O)[C@H](Cc2ccccc2)NC(=O)C/C=C\[C@H]1C`, for which the AC50 is 3.98 µM (active). As for `CNc1ccnc(-c2ccccc2CN(C)C)n1`, the “activity, negative = inhibition” value was -20.8%. In the case of `Cn1nc(C(F)(F)F)c(C(=O)Nc2ccc(F)cc2F)c1Sc1ccc(C(F)(F)F)cc1`, the AC50 is 12.6 µM (active). As for `COc1cnc(NS(=O)(=O)c2ccc(N)cc2)nc1`, the activity, negative = inhibition is -28.2% [at 25.6 µM].
